From article PMC7862700, “An all-to-all approach to the identification of sequence-specific readers for epigenetic DNA modifications on cytosine” come the findings set out here.

Common to all, as to test: DAPPL (digital affinity profiling via proximity ligation, sequencing); 10 mM Tris-HCl pH 7.5, 50 mM NaCl, 1 mM DTT, 4% glycerol, room temperature, 30 min; GST-TFs on glutathione beads, 16-mer random dsDNA library, 0.1% formaldehyde crosslink after washing; high values mean tight binding
One experiment has as its target T1, FEV (Homo sapiens, UniProt Q99581 1-238).
T1 sequence: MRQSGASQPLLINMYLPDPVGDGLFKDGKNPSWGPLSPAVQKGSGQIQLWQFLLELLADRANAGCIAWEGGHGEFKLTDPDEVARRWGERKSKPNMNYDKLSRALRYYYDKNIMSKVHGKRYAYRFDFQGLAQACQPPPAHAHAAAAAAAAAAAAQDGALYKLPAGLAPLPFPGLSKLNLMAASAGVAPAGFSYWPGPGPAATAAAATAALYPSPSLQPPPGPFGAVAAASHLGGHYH
The settings on record: protein: recombinant; tags: N-terminal GST; dsDNA, one strand shown. In outline:
(§1)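 Human transcription factors carrying a GST fusion were produced in yeast, bound to glutathione beads, tagged with DNA barcodes and pooled together with a tag-only sample. Each pool was held with 200 nmole of a random double-stranded 16-mer DNA library in Tris/NaCl/DTT/glycerol buffer for 30 min at room temperature, then washed, crosslinked in 0.1% formaldehyde, proximity-ligated with BsaI/T4 ligase (1 h, 37 °C), PCR-amplified and sequenced on an Illumina NextSeq500. Binding signal is the read frequency of each hexamer for a given factor divided by its frequency in the tag-only sample.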

The target of a further experiment is ETV5 (Homo sapiens, UniProt P41161 1-510). As to conditions: protein: recombinant; tags: N-terminal GST; dsDNA, one strand shown. Put shortly:
as §1

The next experiment deals with HSF1 (Homo sapiens, UniProt Q00613 1-529). As to conditions: protein: recombinant; tags: N-terminal GST; chain copies: 3; dsDNA, one strand shown. Put shortly:
as §1

A further experiment deals with T2, SPIC (Homo sapiens, UniProt Q8N5J4 1-248).
T2 sequence: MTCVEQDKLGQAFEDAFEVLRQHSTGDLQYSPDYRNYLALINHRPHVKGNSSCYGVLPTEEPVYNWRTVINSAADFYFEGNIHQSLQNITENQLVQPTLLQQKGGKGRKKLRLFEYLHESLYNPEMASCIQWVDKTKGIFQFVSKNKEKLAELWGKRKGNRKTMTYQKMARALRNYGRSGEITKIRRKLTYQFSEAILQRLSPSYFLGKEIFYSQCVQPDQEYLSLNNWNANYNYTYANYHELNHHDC
As to conditions: protein: recombinant; tags: N-terminal GST; dsDNA, one strand shown. In outline:
as §1

For the next experiment, the target named is ELF4 (Homo sapiens, UniProt Q99607 1-663). The settings on record: protein: recombinant; tags: N-terminal GST; dsDNA, one strand shown. In outline: as §1
ELF4, sequence (Q99607 whole entry): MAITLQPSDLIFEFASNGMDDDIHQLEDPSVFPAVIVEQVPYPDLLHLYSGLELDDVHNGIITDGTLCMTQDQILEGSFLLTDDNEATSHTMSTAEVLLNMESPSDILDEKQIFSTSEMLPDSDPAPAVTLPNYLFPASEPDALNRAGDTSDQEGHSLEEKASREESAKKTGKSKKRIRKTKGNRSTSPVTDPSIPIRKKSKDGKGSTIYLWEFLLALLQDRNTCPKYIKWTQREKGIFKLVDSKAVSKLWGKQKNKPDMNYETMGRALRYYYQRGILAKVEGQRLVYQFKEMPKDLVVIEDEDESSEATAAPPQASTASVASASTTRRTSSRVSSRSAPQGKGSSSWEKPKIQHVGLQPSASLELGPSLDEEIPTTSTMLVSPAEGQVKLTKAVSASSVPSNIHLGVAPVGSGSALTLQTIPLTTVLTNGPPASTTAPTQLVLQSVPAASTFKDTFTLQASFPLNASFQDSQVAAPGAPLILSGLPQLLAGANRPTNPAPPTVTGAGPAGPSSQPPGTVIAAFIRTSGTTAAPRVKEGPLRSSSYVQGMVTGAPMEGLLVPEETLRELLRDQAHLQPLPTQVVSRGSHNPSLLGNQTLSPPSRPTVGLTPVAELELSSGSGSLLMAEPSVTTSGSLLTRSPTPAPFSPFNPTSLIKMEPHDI
For the next experiment, the target named is T3, ELK4 (Homo sapiens, UniProt P28324-2 1-405).
T3 sequence: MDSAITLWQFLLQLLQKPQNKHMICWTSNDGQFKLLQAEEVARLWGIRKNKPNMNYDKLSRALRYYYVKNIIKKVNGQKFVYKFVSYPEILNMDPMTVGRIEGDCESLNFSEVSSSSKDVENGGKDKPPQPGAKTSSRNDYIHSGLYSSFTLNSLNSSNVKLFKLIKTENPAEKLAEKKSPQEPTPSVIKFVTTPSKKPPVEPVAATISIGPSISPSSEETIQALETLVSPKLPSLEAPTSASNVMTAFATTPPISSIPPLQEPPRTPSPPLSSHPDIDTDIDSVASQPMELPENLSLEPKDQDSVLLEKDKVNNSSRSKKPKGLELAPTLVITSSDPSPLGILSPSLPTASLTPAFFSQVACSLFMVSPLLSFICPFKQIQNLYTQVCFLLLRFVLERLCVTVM
As to conditions: protein: recombinant; tags: N-terminal GST; dsDNA, one strand shown. Put shortly: as §1

In another experiment the target is T4, ETV2 (Homo sapiens, UniProt O00321 1-342).
T4 sequence: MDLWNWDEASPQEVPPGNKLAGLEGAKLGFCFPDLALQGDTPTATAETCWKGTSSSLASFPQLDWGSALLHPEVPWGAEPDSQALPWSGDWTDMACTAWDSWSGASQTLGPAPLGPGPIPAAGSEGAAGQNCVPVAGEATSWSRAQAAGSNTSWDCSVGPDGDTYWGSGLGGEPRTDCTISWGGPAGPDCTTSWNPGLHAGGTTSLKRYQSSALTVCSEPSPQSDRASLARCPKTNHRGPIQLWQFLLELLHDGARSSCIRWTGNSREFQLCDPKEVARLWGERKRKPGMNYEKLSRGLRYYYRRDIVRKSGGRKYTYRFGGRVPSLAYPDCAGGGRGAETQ
As to conditions: protein: recombinant; tags: N-terminal GST; dsDNA, one strand shown. In outline: as §1

The next experiment concerns the target T5, ELF3 (Homo sapiens, UniProt P78545 1-371).
T5 sequence: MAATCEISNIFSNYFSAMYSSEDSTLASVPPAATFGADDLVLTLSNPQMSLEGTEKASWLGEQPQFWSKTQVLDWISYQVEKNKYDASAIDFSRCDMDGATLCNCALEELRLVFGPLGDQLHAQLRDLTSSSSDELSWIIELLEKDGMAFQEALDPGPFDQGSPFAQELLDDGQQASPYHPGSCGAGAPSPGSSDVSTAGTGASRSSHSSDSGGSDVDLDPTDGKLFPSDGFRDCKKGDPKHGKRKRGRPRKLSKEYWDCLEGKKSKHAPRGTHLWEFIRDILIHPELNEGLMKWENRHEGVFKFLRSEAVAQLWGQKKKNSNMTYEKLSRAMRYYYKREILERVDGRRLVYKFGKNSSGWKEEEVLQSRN
The settings on record: protein: recombinant; tags: N-terminal GST; dsDNA, one strand shown. Put shortly: as §1

For the next experiment, the target named is CRX (Homo sapiens, UniProt O43186 1-299). The settings on record: protein: recombinant; tags: N-terminal GST; dsDNA, one strand shown. In outline:
as §1

Another experiment concerns the target ETV1 (Homo sapiens, UniProt P50549 1-477). The settings on record: protein: recombinant; tags: N-terminal GST; dsDNA, one strand shown. Put shortly:
as §1

A further experiment deals with T6, ERF (Homo sapiens, UniProt P50548 1-548).
T6 sequence: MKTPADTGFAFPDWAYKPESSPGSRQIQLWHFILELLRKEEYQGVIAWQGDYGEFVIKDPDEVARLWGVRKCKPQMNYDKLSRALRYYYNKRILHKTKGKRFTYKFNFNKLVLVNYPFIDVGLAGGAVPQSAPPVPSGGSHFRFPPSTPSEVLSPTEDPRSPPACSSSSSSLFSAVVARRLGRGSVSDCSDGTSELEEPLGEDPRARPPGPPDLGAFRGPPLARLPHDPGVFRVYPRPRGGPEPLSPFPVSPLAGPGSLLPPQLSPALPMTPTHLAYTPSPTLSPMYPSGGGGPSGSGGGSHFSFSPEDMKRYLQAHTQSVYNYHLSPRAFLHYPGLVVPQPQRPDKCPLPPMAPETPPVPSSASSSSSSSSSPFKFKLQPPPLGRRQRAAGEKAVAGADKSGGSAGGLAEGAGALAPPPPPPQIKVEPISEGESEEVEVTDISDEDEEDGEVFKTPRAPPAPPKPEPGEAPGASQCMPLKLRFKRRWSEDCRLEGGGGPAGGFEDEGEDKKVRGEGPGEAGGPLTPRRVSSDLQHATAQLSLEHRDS
As to conditions: protein: recombinant; tags: N-terminal GST; dsDNA, one strand shown. In outline: as §1

The next experiment has as its target T7, ETV3L (Homo sapiens, UniProt Q6ZN32 1-361).
T7 sequence: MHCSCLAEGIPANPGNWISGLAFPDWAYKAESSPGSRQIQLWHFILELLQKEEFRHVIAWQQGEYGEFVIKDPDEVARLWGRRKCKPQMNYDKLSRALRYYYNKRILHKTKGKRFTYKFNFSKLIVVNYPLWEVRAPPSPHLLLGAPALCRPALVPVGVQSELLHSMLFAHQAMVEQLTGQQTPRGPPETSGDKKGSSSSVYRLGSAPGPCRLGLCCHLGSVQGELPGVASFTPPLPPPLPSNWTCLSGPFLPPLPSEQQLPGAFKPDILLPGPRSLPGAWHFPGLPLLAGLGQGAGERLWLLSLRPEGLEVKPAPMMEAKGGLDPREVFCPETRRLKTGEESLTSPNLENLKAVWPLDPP
The settings on record: protein: recombinant; tags: N-terminal GST; dsDNA, one strand shown. In outline:
as §1

In a further experiment the target is T8, ETS2 (Homo sapiens, UniProt P15036 1-469).
T8 sequence: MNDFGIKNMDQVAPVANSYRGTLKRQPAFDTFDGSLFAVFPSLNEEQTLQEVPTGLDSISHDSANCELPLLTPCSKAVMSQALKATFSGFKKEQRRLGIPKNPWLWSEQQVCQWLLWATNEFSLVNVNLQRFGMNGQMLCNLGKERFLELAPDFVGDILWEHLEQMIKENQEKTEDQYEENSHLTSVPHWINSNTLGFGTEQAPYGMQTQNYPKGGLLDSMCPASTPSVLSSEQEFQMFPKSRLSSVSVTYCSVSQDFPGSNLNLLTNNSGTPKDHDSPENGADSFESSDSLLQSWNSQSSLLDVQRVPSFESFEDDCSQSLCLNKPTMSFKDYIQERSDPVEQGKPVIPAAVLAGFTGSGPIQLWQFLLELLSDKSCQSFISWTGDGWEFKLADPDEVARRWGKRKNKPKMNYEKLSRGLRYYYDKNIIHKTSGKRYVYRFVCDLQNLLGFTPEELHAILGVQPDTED
The settings on record: protein: recombinant; tags: N-terminal GST; dsDNA, one strand shown. In outline:
as §1

The target of the next experiment is T9, SPDEF (Homo sapiens, UniProt O95238 1-335).
T9 sequence: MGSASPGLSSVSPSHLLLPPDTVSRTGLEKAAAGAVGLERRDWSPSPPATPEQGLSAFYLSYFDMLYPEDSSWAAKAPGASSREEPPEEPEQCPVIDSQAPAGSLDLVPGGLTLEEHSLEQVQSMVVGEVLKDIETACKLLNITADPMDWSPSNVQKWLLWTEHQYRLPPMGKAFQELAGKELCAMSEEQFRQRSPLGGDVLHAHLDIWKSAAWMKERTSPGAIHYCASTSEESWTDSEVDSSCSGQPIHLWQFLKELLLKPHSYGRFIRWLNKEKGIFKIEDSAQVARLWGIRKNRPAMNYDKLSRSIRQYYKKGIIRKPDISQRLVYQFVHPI
As to conditions: protein: recombinant; tags: N-terminal GST; dsDNA, one strand shown. Put shortly:
as §1

A further experiment has as its target T10, ETV7 (Homo sapiens, UniProt Q9Y603 1-341).
T10 sequence: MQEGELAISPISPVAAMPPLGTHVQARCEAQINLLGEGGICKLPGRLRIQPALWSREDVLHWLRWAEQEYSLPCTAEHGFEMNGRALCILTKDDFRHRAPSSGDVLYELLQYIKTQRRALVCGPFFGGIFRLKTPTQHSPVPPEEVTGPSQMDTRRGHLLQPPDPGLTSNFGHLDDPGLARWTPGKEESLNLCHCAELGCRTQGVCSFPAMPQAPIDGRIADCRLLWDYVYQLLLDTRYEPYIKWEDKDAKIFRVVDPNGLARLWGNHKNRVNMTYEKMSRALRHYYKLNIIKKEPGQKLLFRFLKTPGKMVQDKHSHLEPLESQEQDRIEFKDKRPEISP
As to conditions: protein: recombinant; tags: N-terminal GST; dsDNA, one strand shown. Put shortly: as §1

In a further experiment the target is T11, ELF5 (Homo sapiens, UniProt Q9UKW6-2 1-255).
T11 sequence: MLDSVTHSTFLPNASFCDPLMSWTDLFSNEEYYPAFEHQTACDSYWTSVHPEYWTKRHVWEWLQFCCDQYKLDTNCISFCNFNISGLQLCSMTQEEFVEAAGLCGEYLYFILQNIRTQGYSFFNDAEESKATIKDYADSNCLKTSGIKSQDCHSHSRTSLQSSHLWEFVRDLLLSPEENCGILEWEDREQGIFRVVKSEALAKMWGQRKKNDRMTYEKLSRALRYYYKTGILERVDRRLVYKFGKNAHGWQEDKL
As to conditions: protein: recombinant; tags: N-terminal GST; dsDNA, one strand shown. In outline:
as §1

In the next experiment the target is T12, ETV3 (Homo sapiens, UniProt P41162-2 1-143).
T12 sequence: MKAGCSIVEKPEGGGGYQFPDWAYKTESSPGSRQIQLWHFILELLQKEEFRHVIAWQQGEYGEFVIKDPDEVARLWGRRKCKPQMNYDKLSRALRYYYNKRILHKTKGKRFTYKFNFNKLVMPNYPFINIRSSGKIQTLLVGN
The settings on record: protein: recombinant; tags: N-terminal GST; dsDNA, one strand shown. In outline: as §1

In a further experiment the target is ETV6 (Homo sapiens, UniProt P41212 1-452). The settings on record: protein: recombinant; tags: N-terminal GST; dsDNA, one strand shown. Put shortly:
as §1

ETV5, sequence (P41161 whole entry): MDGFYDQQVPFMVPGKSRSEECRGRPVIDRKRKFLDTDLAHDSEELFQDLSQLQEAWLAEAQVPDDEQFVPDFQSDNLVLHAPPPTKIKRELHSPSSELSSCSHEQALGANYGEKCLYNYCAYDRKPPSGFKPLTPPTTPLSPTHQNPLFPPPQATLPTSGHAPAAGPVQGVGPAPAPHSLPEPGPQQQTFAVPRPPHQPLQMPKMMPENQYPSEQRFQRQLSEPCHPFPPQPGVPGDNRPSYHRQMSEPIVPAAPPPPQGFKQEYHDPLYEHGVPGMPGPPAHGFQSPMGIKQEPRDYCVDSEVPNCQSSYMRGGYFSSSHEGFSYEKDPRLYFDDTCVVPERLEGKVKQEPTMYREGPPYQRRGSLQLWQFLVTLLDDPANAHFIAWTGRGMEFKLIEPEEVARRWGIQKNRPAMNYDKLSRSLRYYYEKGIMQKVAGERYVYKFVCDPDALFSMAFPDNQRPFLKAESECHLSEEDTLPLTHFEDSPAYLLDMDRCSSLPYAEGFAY
CRX, sequence (O43186 whole entry): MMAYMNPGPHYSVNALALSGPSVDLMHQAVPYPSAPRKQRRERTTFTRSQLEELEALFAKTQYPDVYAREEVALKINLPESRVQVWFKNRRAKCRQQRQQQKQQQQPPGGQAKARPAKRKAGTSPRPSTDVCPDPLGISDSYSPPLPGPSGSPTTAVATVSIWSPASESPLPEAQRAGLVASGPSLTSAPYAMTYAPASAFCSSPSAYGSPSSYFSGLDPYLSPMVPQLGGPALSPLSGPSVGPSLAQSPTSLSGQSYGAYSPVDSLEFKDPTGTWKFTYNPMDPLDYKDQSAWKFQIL
ETV6, sequence (P41212 whole entry): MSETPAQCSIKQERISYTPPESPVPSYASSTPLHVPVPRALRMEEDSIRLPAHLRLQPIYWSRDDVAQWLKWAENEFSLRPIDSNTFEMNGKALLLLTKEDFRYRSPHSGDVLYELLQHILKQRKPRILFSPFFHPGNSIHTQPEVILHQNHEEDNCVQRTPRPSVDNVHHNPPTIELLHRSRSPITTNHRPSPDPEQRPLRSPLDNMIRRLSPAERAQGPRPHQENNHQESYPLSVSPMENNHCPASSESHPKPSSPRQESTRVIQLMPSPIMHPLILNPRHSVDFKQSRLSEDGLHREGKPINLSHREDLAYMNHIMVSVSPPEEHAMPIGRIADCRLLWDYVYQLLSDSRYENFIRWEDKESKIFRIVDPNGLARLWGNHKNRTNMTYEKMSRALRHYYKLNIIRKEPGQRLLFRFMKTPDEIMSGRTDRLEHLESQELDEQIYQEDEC
ETV1, sequence (P50549 whole entry): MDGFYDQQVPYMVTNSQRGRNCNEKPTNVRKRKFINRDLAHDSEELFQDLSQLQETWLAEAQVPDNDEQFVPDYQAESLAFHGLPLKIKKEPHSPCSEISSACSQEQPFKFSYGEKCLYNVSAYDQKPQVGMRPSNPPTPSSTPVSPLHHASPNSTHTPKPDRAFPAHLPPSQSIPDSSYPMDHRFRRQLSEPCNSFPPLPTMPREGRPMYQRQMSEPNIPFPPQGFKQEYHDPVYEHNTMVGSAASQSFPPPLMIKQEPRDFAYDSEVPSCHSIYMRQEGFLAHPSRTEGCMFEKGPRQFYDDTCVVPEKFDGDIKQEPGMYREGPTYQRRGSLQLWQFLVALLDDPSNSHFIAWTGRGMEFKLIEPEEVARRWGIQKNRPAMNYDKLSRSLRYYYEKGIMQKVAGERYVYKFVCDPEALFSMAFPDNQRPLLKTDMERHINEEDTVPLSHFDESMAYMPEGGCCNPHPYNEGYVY
HSF1, sequence (Q00613 whole entry): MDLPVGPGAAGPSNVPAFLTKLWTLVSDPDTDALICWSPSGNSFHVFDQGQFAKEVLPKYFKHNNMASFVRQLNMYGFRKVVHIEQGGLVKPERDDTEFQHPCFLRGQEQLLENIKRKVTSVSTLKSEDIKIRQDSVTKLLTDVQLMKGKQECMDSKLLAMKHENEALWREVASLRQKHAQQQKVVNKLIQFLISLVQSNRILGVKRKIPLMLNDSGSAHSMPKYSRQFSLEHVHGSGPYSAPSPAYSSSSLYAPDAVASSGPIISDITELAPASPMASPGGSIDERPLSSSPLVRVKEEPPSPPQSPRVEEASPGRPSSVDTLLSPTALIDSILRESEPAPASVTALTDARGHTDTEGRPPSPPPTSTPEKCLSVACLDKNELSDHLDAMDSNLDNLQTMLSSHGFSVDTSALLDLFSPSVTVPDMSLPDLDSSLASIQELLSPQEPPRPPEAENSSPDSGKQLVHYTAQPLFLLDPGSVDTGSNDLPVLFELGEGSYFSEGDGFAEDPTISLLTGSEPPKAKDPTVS

On to TTGCTT, for which the binding signal was 1.16 fold enrichment (6-mer frequency, TF over GST control) with FEV; 1.24 fold enrichment (6-mer frequency, TF over GST control) with ETV5; 1.1 fold enrichment (6-mer frequency, TF over GST control) with HSF1; 1.38 fold enrichment (6-mer frequency, TF over GST control) in the experiment with SPIC; 1.24 fold enrichment (6-mer frequency, TF over GST control) with ELF4; 1.24 fold enrichment (6-mer frequency, TF over GST control) with ELK4. Moreover, the binding signal in the experiment with ETV2 is 1.16 fold enrichment (6-mer frequency, TF over GST control); with ELF3, 1.31 fold enrichment (6-mer frequency, TF over GST control); in the experiment with CRX, 1.24 fold enrichment (6-mer frequency, TF over GST control); with ETV1, 1.25 fold enrichment (6-mer frequency, TF over GST control); with ERF, 1.18 fold enrichment (6-mer frequency, TF over GST control); with ETV3L, 1.28 fold enrichment (6-mer frequency, TF over GST control). For the same sequence, the binding signal in the experiment with ETS2 was 1.19 fold enrichment (6-mer frequency, TF over GST control); with SPDEF, 1.28 fold enrichment (6-mer frequency, TF over GST control); in the experiment with ETV7, 1.45 fold enrichment (6-mer frequency, TF over GST control); in the experiment with ELF5, 1.29 fold enrichment (6-mer frequency, TF over GST control); with ETV3, 1.43 fold enrichment (6-mer frequency, TF over GST control); with ETV6, 1.28 fold enrichment (6-mer frequency, TF over GST control).
